Reference: PubChem BioAssay (EPA / NIEHS)
Inconclusive results are not listed. Activity calls are given as the source filed them. How the source made its calls: active means hit-call score of the fitted dose curve at least 0.9, where 1 is the maximum; inconclusive means response in the unintended direction; inactive means score below 0.9.

Each compound was assayed on Sodium/Iodide Symporter (NIS), SLC5A5 (gene 6528) (assay: CPHEA_Stoker_NIS_Inhibition_RAIU: CPHEA's Radioactive Iodide Uptake (RAIU) Assay for Sodium/Iodide Symporter (NIS) Inhibition, Stoker and Laws Labs (AID 2283841)).
In short: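 Iodide uptake through human NIS is measured in an engineered HEK293T line. Cells take up 125I (329pM final) for 2 hours at room temperature alongside chemicals at 0.001–100uM. Retained radioactivity is counted, and the signal is expressed against DMSO controls.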
For `CCCCCCCCCc1ccc(OCCO)cc1`, the AC50 was 7.03 µM (active). With `O=S(=O)(Cl)C(F)(F)C(F)(F)C(F)(F)C(F)(F)C(F)(F)C(F)(F)C(F)(F)C(F)(F)F` the AC50 was 16.9 µM (active). In the case of `CCc1cc(Cc2cc(CC)c(N)c(CC)c2)cc(CC)c1N`, the AC50 is reported as 20 µM (active). `C=CC(=O)OCC(F)(F)C(F)(F)C(F)(F)COC(=O)C=C` was tested, and the outcome was “inactive”. With `FC(F)(F)C(F)(F)C(F)(F)C(F)(F)C(F)(F)C(F)(F)C(F)(F)CCI` the AC50 was 3.31 µM (active). `CCN(CCO)S(=O)(=O)C(F)(F)C(F)(F)C(F)(F)C(F)(F)C(F)(F)C(F)(F)C(F)(F)C(F)(F)F` was tested, and the outcome was “inactive”. `O=C(F)C1(F)C(F)(F)C(F)(F)C(F)(F)C(F)(F)C1(F)F` was tested, and the outcome was “inactive”. With `CCCCCCCCCCCCCC[P+](CCCC)(CCCC)CCCC` the AC50 was 9.92 µM (active). `CC(C)Nc1ccc(NC(C)C)c2c1C(=O)c1ccccc1C2=O` was tested, and the outcome was “inactive”. With `COCCOCCC[Si](C)(O[Si](C)(C)C)O[Si](C)(C)C` the AC50 was 19.4 µM (active). For `O=S(=O)(OCC(F)(F)F)C(F)(F)C(F)(F)C(F)(F)C(F)(F)F`, the outcome was “inactive”. `O=C(c1ccccc1)c1ccc(O)cc1O` was tested, and the outcome was “inactive”. In the case of `C[C@]12CC[C@H]3C(=CCc4cc(O)ccc43)[C@@H]1CCC2=O`, the outcome is reported as “inactive”. In the case of `CCN=C1C=CC(=C(c2ccc(N(CC)CC)cc2)c2ccc(N(CC)CC)cc2)c2ccccc21`, the AC50 is reported as 0.553 µM (active). `O=C1C=CC(=O)N1c1ccccc1` was tested, and the AC50 was 9.92 µM (active). `NS(=O)(=O)C(F)(F)C(F)(F)C(F)(F)C(F)(F)C(F)(F)C(F)(F)F` was tested, and the outcome was “inactive”. With `CCC(Cc1c(I)cc(I)c(N)c1I)C(=O)O` (configuration not stated) the outcome was “inactive”. In the case of `OCCCC(F)(F)C(F)(F)C(F)(F)C(F)(F)C(F)(F)C(F)(F)C(F)(F)C(F)(F)F`, the outcome is reported as “inactive”. In the case of `CCN=c1cc2oc3cc(NCC)c(C)cc3c(-c3ccccc3C(=O)OCC)c-2cc1C`, the AC50 is reported as 3.23 µM (active). With `CCCCCCCCCCCCC[N+](C)(C)Cc1ccccc1` the AC50 was 11.2 µM (active). For `OCCCCC(F)(F)C(F)(F)C(F)(F)C(F)(F)F`, the outcome was “inactive”. In the case of `C=CC(=O)OCCC(F)(F)C(F)(F)C(F)(F)C(F)(F)F`, the outcome is reported as “inactive”. With `CCCCCCCCn1sc(Cl)c(Cl)c1=O` the AC50 was 9.92 µM (active). In the case of `O=C(O)CCC(F)(F)C(F)(F)C(F)(F)C(F)(F)C(F)(F)C(F)(F)C(F)(F)F`, the outcome is reported as “inactive”. For `OCC(F)(F)C(F)(F)C(F)(F)C(F)(F)C(F)(F)C(F)(F)CO`, the outcome was “inactive”. In the case of `OCC(O)CC(F)(F)C(F)(F)C(F)(F)C(F)(F)C(F)(F)C(F)(F)C(F)(F)C(F)(F)F` (configuration not stated), the outcome is reported as “inactive”. For `OCC(F)(F)C(F)(F)C(F)(F)C(F)(F)C(F)(F)C(F)(F)C(F)(F)C(F)(F)CO`, the AC50 was 18.3 µM (active).
